Molecules are shown by their SMILES. About 83,000 compounds went through this panel and 20% of them were active in at least one assay; those are over-represented in the sample as a whole.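 How to read the values: 0–100, growth inhibition (40 = 60% inhibited); 0, no net growth; -100 to 0, cell death (-40 = 40% of starting cells died; -100 = all dead).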 Unmarked numbers belong to inactive results. Activity calls are given as the source filed them.

This test relates to ACHN renal. The test is described as follows: NCI-60 one-dose screen, 48 h (100 = growth as untreated, 0 = no growth, -100 = all killed). The settings on record: 10 µM unless noted. On the procedure:
Growth inhibition of the ACHN human tumor cell line is measured as a screen for anti-cancer activity. Cells are grown in 96 well plates and exposed to the test compound for 48 hours. Compounds are tested at a single concentration, which is 10^-5 M for most compounds. The reported endpoint is percent growth (GI% or GIPRCNT), where numbers from 0 - 100% represent growth inhibition, and numbers from -100% - 0 represent cell death. For example, a value of 40 represents 60% growth inhibition. A value of 0 means no net growth occurred over the course of the experiment. A value of -40 indicates 40% of cells at the beginning of the experiment died by the end of the experiment. A value of -100 means all cells are dead at the end of the experiment.
NCI-60 Human Tumor Cell Lines Screen was performed using the standard one-dose NCI protocol, which is described in more detail at https://dtp.cancer.gov/discovery_development/nci-60/default.htm.
Compounds with GIPRCNT values below 10 were considered active. Activity score was based on GIPRCNT using the following formula: […]
Score is 0 for GIPRCNT values of 100 or above, 50 for GIPRCNT values of 0, and 100 for GIPRCNT values of -100.
Take `Nc1nc(-c2cccc([N+](=O)[O-])c2)c(N=Nc2ccccc2Cl)s1`: the growth is 63.2%. Take `Cc1cc(F)cc(NS(=O)(=O)c2ccc(-c3cnc(C4CC4)o3)cc2)c1`: the growth is 44.4%. Under `CCN1C(=O)N(CC)C2SC(N/N=C/c3cccs3)=NC21` (stereo not given) stands 32.9%; under `IP(CCCSc1n(Cc2ccc3ccccc3c2)c(-c2ccccc2)c(-c2ccccc2)[n+]1Cc1ccc2ccccc2c1)(c1ccccc1)(c1ccccc1)c1ccccc1`, 87.9%; under `C=C(C)C(=O)O[C@H]1C[C@@]2(C)OC(=CC2=O)[C@H](C)[C@H](O)[C@H]2OC(=O)C(=C)[C@@H]21`, 31.9%. Turning to `O=C1Nc2ccc(Cl)cc2/C1=C/c1ccc(OCc2ccc(F)cc2)cc1`, the growth was 103%.

In the case of `CCCCCCNC(=O)Oc1ccc(/C(=C(\C)c2ccc(OC)cc2)c2ccc(OCCN(C)C)cc2)cc1`, the growth was 88.3%. Under `O=C(CCCCCCN1CC(=O)N2[C@@H](c3ccc(Cl)c(F)c3)c3[nH]c4ccccc4c3C[C@H]2C1=O)NO` stands 92.1%; under `COc1ccc(CCN2C(=O)CSC2=S)cc1OC`, 100%; under `O=C1NC(=O)c2c1c1c3ccccc3ccc1c1[nH]c3ccccc3c21`, -2.53% (active).

On to `CN1C(=O)N(C)C2Nn3c(s/c(=C\c4ccccn4)c3=O)=NC21` (stereo not given), for which the growth is 100%.

As for `Oc1ccc(CSc2nnc(-c3ccncc3)n2-c2ccccc2)c2cccnc12`, the growth is 14.4%. The figure for `CCOC(=O)c1nn(-c2ccc(C)cc2)c(=O)c2c(N)c(C#N)c(-c3ccc(OC)cc3)cc12` is 93.6%; for `CC(=O)c1ccc(NC(=O)COc2ccc(C3SCC(=O)N3c3ccc(Br)cc3)cc2)cc1` (stereo not given) it is 97.6%.

As for `NC(=O)c1c(NC(=O)c2cccc(C(F)(F)F)c2F)sc2c1CCC(=O)C2`, the growth was 6.7% (active). The figure for `COc1ccc(C2C(C#N)=C(N)Oc3c2sc2ccc(C)cc32)cc1` (stereo not given) is 44.9%. The figure for `CCC(CC)n1c(=O)c(SC2=NC3C(NN2)N(CC)C(=O)N3CC)c(C(=O)O)c2ccccc21` (stereo not given) is 27.7%; for `COc1ccc(CCN2C(=O)/C(=C/c3nc(CO)cs3)SC2=S)cc1` it is 72.7%; for `COc1cc(/C=N/n2cnc3oc(-c4ccccc4)cc3c2=N)cc(CN2CCCC2)c1O` it is 75.9%. As to `O=C(C[n+]1ccnc2ccccc21)c1ccc(O)c(O)c1`, the growth is 17.8%.

As for `CC1(C)CC[C@]2(C(=O)O)CC[C@]3(C)C(=CCC4[C@@]5(C)C[C@@H](O)[C@@H]6OC(c7ccccc7O)OC[C@@]6(C)C5CC[C@]43C)C2C1` (stereo not given in full), the growth is 25.3%. The figure for `COc1ccc(S(=O)(=O)n2cc(C=O)c3ccccc32)c(OC)c1` is 85.6%; for `CC(C)=CCc1c(O)c(CC=C(C)C)c2c(c1O)C(=O)C1=C[C@@H]3C[C@H]4C(C)(C)O[C@@](C/C=C(\C)C(=O)O)(C3=O)[C@@]14O2` it is -0.932% (active). The figure for `O=c1[nH]c(CCl)nc2c1cnn2-c1ccccc1` is 96.7%; for `O=C(c1cccc(F)c1)n1ccc2cc(NC(=S)Nc3cccnc3)ccc21` it is 103%; for `NS(=O)(=O)c1ccc(Nc2nc(N/N=C/c3ccc(F)cc3)nc(Nc3ccccc3)n2)cc1` it is 80.8%. The figure for `CC(C)C(=O)Nc1ccc(-c2nc(-c3cccc(O)c3)c(-c3ccnc(Br)c3)[nH]2)cc1` is 64.2%. On to `COCCOc1ccc(-c2csc(NC(C)=O)n2)cc1NS(=O)(=O)c1cccc2c(N(C)C)cccc12`, for which the growth is 72%. Under `C#C[C@]1(O)CC[C@H]2[C@@H]3CC=C4c5sc(Nc6cc(OC)ccc6OC)nc5CC[C@]4(C)[C@H]3CC[C@@]21C` stands 36.5%; under `C[C@@H]1C[C@H]2C(=O)OCC(NC(=O)[C@H](Cc3cc(F)cc(F)c3)NC(=O)Nc3ccc(Cl)cc3F)C(=O)N3CCC[C@H]3C(=O)N3CCCC[C@H]3C(=O)N[C@@H](C)C(=O)N2C1` (stereo not given in full), 26%. The figure for `COc1ccc(-c2nnc(SCc3ccc(O)c4ncccc34)o2)cc1` is 23.6%; for `Oc1ccc(-c2nnc(SCc3ccc(O)c4ncccc34)o2)cc1` it is 3.36% (active). Under `O=c1oc2ccc(-c3ccc(F)cc3F)cc2c(=O)n1-c1cccc(C(F)(F)F)c1` stands 4.3% (active).

For `C#CCOc1ccc(/C=N/Nc2nc(-c3cc(Cl)ccc3Cl)cs2)cc1`, the growth is 97.8%. The figure for `CCCCSc1nnc(-c2ccc(-c3ccc(Cl)cc3)nc2C)o1` is 104%; for `COc1ccc([C@H]2c3[nH]c4ccccc4c3C[C@@H]3C(=O)N(C4CCN(Cc5ccccc5)CC4)CC(=O)N23)c(OC)c1` it is 76%. In the case of `Cc1ccc(NC(=O)N[C@@H](Cc2cc(F)cc(F)c2)C(=O)NC2C(=O)N3CCC[C@H]3C(=O)N3CCCC[C@H]3C(=O)N[C@@H](C)C(=O)N3C[C@H](C)C[C@H]3C(=O)O[C@H]2C)c(F)c1` (stereo not given in full), the growth is 32.1%.

For `COc1ccc(CN2C(=O)/C(=C/c3nc(CO)cs3)SC2=S)cc1`, the growth was 99.6%. Under `C#C[C@]1(O)CC[C@H]2[C@@H]3CC=C4c5sc(Nc6nc(C)cc(OC)n6)nc5CC[C@]4(C)[C@H]3CC[C@@]21C` stands 49.2%; under `COc1cccc(/C=C/C(=O)c2ccc(NC(=O)COc3cccc4cccnc34)cc2)c1`, 101%.

(Values after PubChem BioAssay (NCI).)
